# Measured values from ChEMBL document CHEMBL3988442, “University of Dundee, Small-Polar-MMV Screening Library” (2021).
# Screen size: about 48,000 compounds; about 13,000 (27%) showed an effect of 50% or more. The list shows a part of the results.
# Test system: Wolbachia pipientis
# Assay: Anti-Wolbachia Cell-Based Screen
# Assay type: functional
# Parameters: scale not given: in the data most compounds retested in dose-response had high values
# Conditions: 5 µM
row,Compound,Percent Effect [%]
1,O=C(O)c1cc(-c2ccncc2)cc(S(=O)(=O)NCc2ccccn2)c1,-3.238
2,CCOc1ccc(-n2nc(C)c(CC(C)=O)c2C)cc1C(N)=O,-4.424
3,CCNC(=O)NC(=O)CNc1cc(C(=O)OC)cc(C(F)(F)F)c1,-3.63
4,Cc1ccc2oc(N3CCN(CC(=O)NC(C)C)CC3)nc2c1,0.7244
5,CC(C)(C)OC(=O)Cn1nc(C2CC2)cc(C(F)(F)F)c1=O,2.885
6,CN(CC1CN(Cc2cn3ccsc3n2)CCO1)c1cccnn1 (stereo not drawn),13.06
7,CC(=O)N1CCC2(CCN(CC3CCOC3)C2)CC1 (stereo not drawn),104
8,CCn1cc(S(=O)(=O)NCC(OC)c2ccccc2)cn1 (stereo not drawn),8.527
9,CC(C)N1CCC(c2n[nH]cc2S(C)(=O)=O)CC1,115.7
10,O=S(=O)(NCC1(O)CCOc2ccccc21)c1ccccc1Br (stereo not drawn),15.3
11,Cc1cc(CN2C[C@H]3CCC[C@@]3(COCC(=O)N3CCCC3)C2)no1,-8.943
12,COCCCC1CCCCN1Cc1cnn(C)c1C1CC1 (stereo not drawn),18.85
13,Cn1nccc1-c1nc2c(cc1C(=O)O)CCN(C(=O)C1CC1)CC2.O=C(O)C(F)(F)F,-10.62
14,Cc1nn(C(C)C)c(C)c1NC(=O)c1ccccc1,-6.028
15,CCOCC1CN(c2ccc(C)nn2)Cc2cnn(CC)c21.O=C(O)C(F)(F)F.O=C(O)C(F)(F)F (stereo not drawn),109.7
16,CNC(=O)C1CCN(c2cc(C3CCNCC3)nc(C)n2)C1 (stereo not drawn),9.34
17,O=C(O)c1ccn(-c2ccccc2NS(=O)(=O)c2ccccc2)n1,2.8
18,Cc1cc(C)cc(S(=O)(=O)NCC2CNCCOC2)c1 (stereo not drawn),5.985
19,CCN1CCN(c2nc(O)cc(Cc3ccccc3F)n2)CC1,169.1
20,Cc1nc(N(C)C)nc(C)c1NS(=O)(=O)c1ccc(OC(F)(F)F)cc1,120.1
21,CCC(C)N(CC)C(=O)c1ccc2[nH]nnc2c1 (stereo not drawn),122.8
22,CSc1nccn1-c1cccc(C(=O)NCC(F)(F)F)c1,95.57
23,Cc1n[nH]cc1CNCC1(c2ccc3c(c2)OCO3)CCOCC1.Cl,4.447
24,O=C1O[C@@H]2CN(c3cnccn3)C[C@@H]2N1CCCc1ccc(F)cc1,20.37
25,NC(=O)Cn1ccc(NC(=O)C2(c3cccc(Cl)c3)CC2)n1,-4.273
26,CCN(CCn1cccn1)Cc1nc(-c2ccccc2F)oc1C,1.604
27,Cc1cc(C(C)NC(=O)c2cnc3onc(C)c3c2)c(C)o1 (stereo not drawn),7.597
28,COc1ccc(C(=O)O)cc1-c1cccc(C(C)N(C)C)c1 (stereo not drawn),-0.7125
